# Screening data: PubChem, The Scripps Research Institute Molecular Screening Center
# In the library only some 1.7% were active in any assay of this set; here they are far more common.
# GSTO1 inh – blocks human GSTO1 in RBBP9 counter-screen. 300,000 compounds, 1.1% hits. AID 1974. inhibition, % at 5.96 µM. P78417. recombinant GSTO1, activity-based probe fluorescence polarization;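 active means inhibition above the campaign mean inhibition plus 3 SD, cut at about 35% in these data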;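 further: 0% = GSTO1-1 with DMSO and 100% = wells lacking GSTO1-1 enzyme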
# Target sequence (P78417 whole entry, looked up): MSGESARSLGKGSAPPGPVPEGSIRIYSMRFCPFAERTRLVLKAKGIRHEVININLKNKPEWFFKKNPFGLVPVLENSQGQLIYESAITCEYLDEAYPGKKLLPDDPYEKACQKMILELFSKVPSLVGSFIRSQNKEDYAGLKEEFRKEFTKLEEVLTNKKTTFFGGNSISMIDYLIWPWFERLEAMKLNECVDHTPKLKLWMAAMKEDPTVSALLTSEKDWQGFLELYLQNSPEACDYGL
# LYPLA1 inh – LYPLA1 (human) inhibition in PME1 counter-screen. O75608. recombinant LYPLA1, FP-Rh probe fluorescence polarization. inhibition, % at 5.9 µM. 320,000 compounds, 0.16% hits;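 active means inhibition above the mean of all tested compounds plus 3 SD, set per campaign, cut at about 14% in these data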;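 further: inhibitors block serine hydrolase probe labeling of LYPLA1 so polarization falls; 0% = enzyme with DMSO and 100% = wells lacking LYPLA1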
# Target sequence (O75608 whole entry, looked up): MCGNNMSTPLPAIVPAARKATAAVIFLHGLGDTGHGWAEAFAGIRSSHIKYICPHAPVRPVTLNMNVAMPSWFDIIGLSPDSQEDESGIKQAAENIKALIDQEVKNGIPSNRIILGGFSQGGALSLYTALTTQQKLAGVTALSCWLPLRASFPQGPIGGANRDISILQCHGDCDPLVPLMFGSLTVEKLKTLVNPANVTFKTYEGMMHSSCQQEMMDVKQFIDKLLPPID
# EBNA-1 inhibitor – blocks EBNA-1 binding to DNA; EBNA-1 DNA binding, fluorescence polarization; inhibition, % at 14.8 µM; 300,000 compounds, 0.34% hits; AID 1950; in the data active means inhibition above about 28%
# LYPLA2 counter – counter-screen for PME1 inhibitors: inhibitors of human LYPLA2; recombinant LYPLA2, FP-Rh probe fluorescence polarization; inhibition, % at 5.9 µM; 320,000 compounds, 0.38% hits;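 active means inhibition above the screen-wide mean plus 3 SD, limit set per campaign, cut at about 26% in these data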;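 further: 0% = LYPLA2 with DMSO and 100% = wells lacking LYPLA2 enzyme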
# ZTA DNA inh – counter-screen for EBNA-1 inhibitors: inhibitors of Epstein-Barr virus ZTA | 320,000 compounds, 0.15% hits | P03206 | ZTA-DNA binding, fluorescence polarization | AID 2234 | inhibition, % at 11 µM; in the data active means inhibition above about 33%
# Target sequence (P03206 whole entry, looked up): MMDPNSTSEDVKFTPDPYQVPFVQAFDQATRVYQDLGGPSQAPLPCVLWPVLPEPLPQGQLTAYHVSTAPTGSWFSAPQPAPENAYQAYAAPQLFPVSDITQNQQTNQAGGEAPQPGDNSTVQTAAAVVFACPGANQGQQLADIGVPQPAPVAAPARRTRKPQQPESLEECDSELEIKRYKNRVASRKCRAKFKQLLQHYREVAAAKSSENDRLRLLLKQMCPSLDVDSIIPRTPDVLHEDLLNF
# PAD4 FP inh – inhibitors of human PAD4 | inhibition, % at 6.36 µM | 330,000 compounds, 0.41% hits | recombinant PAD4, RCA probe fluorescence polarization | Q9UM07;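 active means percent inhibition above a cutoff equal to the mean of all tested compounds plus 3 SD, cut at about 15% in these data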;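 further: 0% = PAD4 with RCA probe and DMSO and 100% = probe without PAD4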
# LYPLA2 confirm – LYPLA2 (human) inhibition, confirmation counter-screen; shares compounds with LYPLA2 counter; recombinant LYPLA2, FP-Rh probe fluorescence polarization; inhibition, % at 5.9 µM; 1,100 compounds, 72% hits; AID 2232;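 active means mean inhibition across replicates above the hit cutoff set in the primary screen, cut at about 26% in these data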;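 further: blocked labeling of the enzyme by serine hydrolase FP-Rh probe lowers polarization; 0% = enzyme with DMSO and 100% = wells lacking LYPLA2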
# ZTA inh confirm – EBV ZTA DNA binding inhibition, confirmation. shares compounds with ZTA DNA inh. Zta-ZRE DNA binding, fluorescence polarization. inhibition, % at 11.1 µM. 320 compounds, 30% hits. AID 2361;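 active means mean inhibition across triplicate runs above the hit threshold derived for the original primary screen, cut at about 33% in these data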;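 further: 0% = Zta with DMSO and 100% = wells lacking Zta protein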
# EBNA-1 counter – counter-screen for ZTA inhibitors: EBNA-1 DNA binding inhibition. shares compounds with ZTA DNA inh. fluorescence polarization. inhibition, % at 14.8 µM. 320 tested, under 10 active. AID 2362; call rule not given here
# PAD4 FP conf – confirmation of human PAD4 inhibitors | AID 488796 | inhibition, % at 6.36 µM | 1,200 compounds, 28% hits | recombinant PAD4, RCA probe fluorescence polarization | shares compounds with PAD4 FP inh;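 active means mean inhibition across replicates above the hit cutoff set by the earlier primary screen, cut at about 15% in these data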;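 further: inhibitors block active-site labeling by the probe so polarization falls; 0% = PAD4 with probe and DMSO and 100% = probe without PAD4 enzyme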
# Active calls of the source: *; x = no result shown.
SMILES,GSTO1 inh,LYPLA1 inh,EBNA-1 inhibitor,LYPLA2 counter,ZTA DNA inh,PAD4 FP inh,LYPLA2 confirm,others
CCOC(=O)c1[nH]ncc1CN1CCN(Cc2ccc(C)cc2)C(CCO)C1 (stereo not drawn),-9.4,-0.4,-18.8,-10.3,-5.0,-11.3,x,
O=C(NCC1CCCO1)/C(=C/c1cn(-c2ccccc2)nc1-c1cccnc1)NC(=O)c1ccccc1 (stereo not drawn),26.3,0.1,-2.1,-0.4,-8.2,-4.1,x,
CC(=O)c1ccc(OCc2cc(C(=O)N3CCC(c4ccncc4)CC3)no2)cc1,-5.9,2.7,-7.3,34.0*,1.7,4.8,37.3*,
C#CCOCCOCCOCCNc1nc(N2CCN(C(=O)CCCCCCCCCCNC(=O)[C@H]([C@@H](C)CC)n3cc(CCCCCN)nn3)CC2)nc(N2CCN(C(=O)CCCCCCCCCCNC(=O)[C@H]([C@@H](C)CC)n3cc(CCCCN=C(N)N)nn3)CC2)n1,-6.0,10.8,5.1,56.8*,163.3*,-17.9,56.3*,ZTA inh confirm=54.5*;EBNA-1 counter=-15.0
O=C(N/N=C/c1cccc(Oc2ccc([N+](=O)[O-])cc2[N+](=O)[O-])c1)c1cncc(Br)c1,6.3,-2.3,-2.4,44.9*,-5.1,4.5,38.7*,
Cc1ccc(C(=O)Nc2ccc(N3CCN(C(=O)c4ccco4)CC3)cc2)c(Cl)c1,-6.0,8.8,-4.3,41.8*,-6.7,-3.0,30.7*,
Cc1cccc(NC(=O)CN2C(=O)S/C(=C\c3ccc(-c4cccc(C(=O)O)c4C)o3)C2=O)c1,8.0,3.1,6.3,29.1*,-9.6,-4.6,35.2*,
CN1CCN(C2=C(Cl)C(=O)N(C3CCCCC3)C2=O)CC1,0.2,8.0,11.6,8.6,2.5,-2.5,x,
O=C(Nc1ccc(N2CCN(C(=O)c3ccco3)CC2)cc1)c1ccc([N+](=O)[O-])cc1Cl,3.1,2.6,-3.3,39.7*,-11.7,0.9,38.0*,
COc1ccc(N2CC(C(=O)Nc3nnc(SCC(=O)NCC4CCCO4)s3)CC2=O)cc1 (stereo not drawn),15.7,1.9,2.8,3.7,-12.1,0.6,x,
CC(=O)c1cc(C#N)c(SCc2ccccc2C#N)nc1C,-7.7,2.8,-9.4,45.7*,-24.6,-3.7,46.3*,
Cc1cc(F)ccc1NCc1cc2c(cc1[N+](=O)[O-])OCO2,11.8,3.4,-12.4,26.9*,-18.3,-1.8,7.8,
C=CCOC(=O)C1=C[C@@H](c2csc3ccccc23)[C@H](CCCO)[C@@H](OCC)O1,-2.3,-1.6,3.6,-8.1,0.3,4.6,x,
O=C1[C@@H]2Cc3c([nH]c4ccccc34)CN2C(=O)CN1CCCCCO,-5.8,-1.2,-3.2,29.8*,-9.7,3.1,20.2,
Clc1ccc(OCCSc2ncccn2)c(Br)c1,-6.8,-1.4,9.3,5.0,106.0*,-6.6,x,ZTA inh confirm=7.5;EBNA-1 counter=4.2
Cc1ccc2c(CN(C)Cc3ccc(Cl)cc3)cc(=O)oc2c1,-2.8,-4.7,11.0,-4.9,3.6,-2.6,x,
COc1ccc(C(=O)COc2ncnc3cc(Cl)ccc23)cc1,-4.9,0.4,-2.0,27.3*,2.7,-4.1,31.3*,
Cc1onc(-c2ccccc2Cl)c1C(=O)Nc1nnc(-c2ccc(F)cc2)s1,-5.4,-2.7,-5.7,52.8*,6.0,1.5,3.5,
Cc1cc(C)c[n+](-c2nc3ccccc3nc2[N-]S(=O)(=O)c2ccc(Cl)cc2)c1,9.8,-5.3,-5.9,1.3,-1.0,4.9,x,
CCCOc1ccc(-c2csc3ncn(Cc4ccc(C(=O)O)cc4)c(=O)c23)cc1,-6.9,-5.3,12.2,30.0*,42.8*,-0.5,33.2*,ZTA inh confirm=4.8;EBNA-1 counter=3.9
Cc1onc(-c2ccccc2Cl)c1C(=O)NCc1cccnc1,3.5,-2.0,-11.7,-4.0,-2.5,5.3,x,
O=C(c1ccc(Br)cc1)N1CCC2(CC1)NCCc1[nH]cnc12,1.7,-0.7,11.2,5.4,-15.3,-1.2,x,
CN(CC(=O)Nc1c(Cl)cccc1Cl)C(=O)C1=COCCO1,4.7,-0.8,2.1,3.1,5.0,-4.5,x,
O=C(CSc1ncn(-c2ccccc2)n1)Nc1nc(-c2ccccc2)cs1,-7.8,0.1,16.2,-5.3,0.2,-1.2,x,
N#Cc1ccc(CN2CCN(CC(=O)NCCc3ccc(Cl)cc3Cl)CC2)cc1,12.1,-0.7,6.3,27.4*,-7.5,-3.8,16.6,
SMILES,GSTO1 inh,LYPLA1 inh,EBNA-1 inhibitor,LYPLA2 counter,ZTA DNA inh,PAD4 FP inh,LYPLA2 confirm,others
Cc1cc(SCC2=NNC(=O)C2)c(Cl)cc1Cl,25.5,-0.2,-0.3,0.9,18.4,-4.7,x,
CO/N=C/c1ccc(N2CCN(C(=O)c3ccc(C)cc3)CC2)c([N+](=O)[O-])c1,-6.8,2.9,8.1,36.6*,7.2,6.4,38.7*,
Cn1c(-c2ccc(Cl)cc2)cnc1NCc1cc2c(cc1[N+](=O)[O-])OCO2,-6.6,-0.4,15.5,50.7*,23.0,-1.4,48.8*,
Cc1c(C(N)=O)sc2ncn(CC(=O)N(C)C3CCCCC3)c(=O)c12,7.3,-0.7,7.0,9.7,17.1,-2.6,x,
CN(C(=O)COc1ccc([N+](=O)[O-])cc1)C1CCS(=O)(=O)C1 (stereo not drawn),2.2,0.9,4.4,30.7*,-1.5,-1.4,6.6,
CCCn1c(C)cc(C(=O)COc2ccc(C)nc2[N+](=O)[O-])c1C,5.9,-4.0,1.6,29.6*,2.9,1.3,20.9,
O=C(c1ccc(Br)o1)N1CCN(CCc2ccncc2)CC1,3.6,3.8,6.8,-1.2,-6.8,-1.3,x,
CC(C)(C)c1ccc(Cn2nnc3c(=O)[nH]c(C4CCN(C(=O)Cc5cccs5)CC4)nc32)cc1,9.4,-2.2,-12.0,26.8*,-10.6,37.1*,-2.8,PAD4 FP conf=-5.9
Cc1nc2ccccc2n2c(O)c(CC(=O)O)cc12,13.8,12.2,6.8,26.6*,11.6,74.7*,9.6,PAD4 FP conf=39.1*
O=C1CN(C(=O)c2cc([N+](=O)[O-])ccc2Cl)C(c2ccccc2)c2cc(F)ccc2N1 (stereo not drawn),4.3,3.4,0.4,8.1,-16.5,-1.8,x,
O=C(CSc1ccc(Cl)cc1)Nc1ccccc1Oc1ccccc1,2.2,-0.8,8.2,7.1,-2.4,-2.1,x,
N#C/C(=C\c1ccc([N+](=O)[O-])o1)c1nc2ccccc2[nH]1,26.0,-1.6,1.1,2.4,-12.1,-6.0,x,
COc1cccc(NC(=O)COc2nc3ccccc3nc2C)c1,-4.0,2.2,-7.2,26.8*,-3.4,2.4,31.8*,
CCOC(=O)/C(C#N)=C1/C=Nc2ccccc2N1,-3.6,-2.9,1.5,-7.8,11.1,3.5,x,
